Most compounds without a hit are left out; they make up all but 7.9% or so of the library.
FMDV inh – High Throughput Screening for Foot and Mouth Disease Virus Antivirals. FMDV antiviral cell-based qHTS. Potency, µM (series often up to 57.9 µM), usual class: inhibitors. hit rate 1.2% among 410,000; calls by dose curve; tested in HEK293T cells; also: read-out not given here; nearly all actives have a fitted effect of over 45% in size
HCV inhibitor – qHTS Assay for Inhibitors of Hepatitis C Virus (HCV); Huh7.5.1 HCVcc-Cre infection, luciferase reporter, 44 h; Potency, µM (highest dose often 41.8 µM), actives largely listed as inhibitors; hit rate 3.4% among 340,000; active = well fitted inhibition curve with a large enough effect; inconclusive = small, poorly fitted or top-dose-only effect, or another doubt; inactive = no such curve, though single readings can be large or run the other way
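After 44 h co-culture of compound, cells and HCVcc-Cre (~0.5 moi), substrate is added for 15 min at room temperature and luciferase measured over 15 sec. Cells were seeded at 1,000/well and pre-cultured 4 h.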
HCMV inh – qHTS Assay for inhibitors of the human cytomegalovirus (HCMV); HFF cells, HCMV-luciferase reporter, 72 h; active compounds read low; hit rate 4.5% among 410,000; activity change, negative = inhibition, % at 57.5 µM; in the data active = activity change below about -60%; inconclusive = no clear call, values can overlap the other calls; inactive = above about -39%
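Compounds were evaluated in HFFs infected with an HCMV luciferase reporter virus (MOI 1 PFU/cell). Luciferase in lysates collected 72 h post infection served as the replication measure.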
Marburg entry inh – qHTS for inhibitors of binding or entry into cells for Marburg Virus; Marburg virus pseudotyped entry inhibition, cell reporter; Potency, µM (series often up to 37.8 µM), usual class: inhibitors; hit rate 1.8% among 300,000; calls by dose curve; tested in HEK293 cells
LASV entry inh – qHTS for Inhibitors of binding or entry into cells for Lassa Virus; Lassa virus pseudotype entry inhibition, cell reporter; Potency, µM (titrated, usually from 37.9 µM), hits mostly inhibitors; hit rate 1.2% among 300,000; AID 540256, 2011; calls by dose curve; tested in HEK293 cells; also: nearly all actives have a fitted effect of over 50% in size
Large screens that a line does not name were inactive; ! = not active in a repeat.

COc1ccccc1NC(=O)c1cnc(SCC(=O)N2CCCc3ccccc32)n(C)c1=O	none (no result: HCV inhibitor, Marburg entry inh)
O=C(CCCCCNc1nc(=S)[nH]c2ccccc12)NCCc1c[nH]c2ccccc12	FMDV inh inconclusive, HCV inhibitor 20µM, Marburg entry inh inconclusive
Cc1ccc2sc(NC(=O)c3ccc4c(c3)OCCO4)nc2c1C	none (no result: HCV inhibitor, Marburg entry inh)
O=C(COc1ccc(F)cc1)Nc1nc2c(s1)CCCC2	none
CCn1c2ccccc2c2cc(NC(=O)CSc3nnc(-c4cccc(OC)c4)n3N)ccc21	HCV inhibitor 8.91µM, Marburg entry inh inconclusive
O=C(CSc1nnnn1C1CC1)N1CCN(Cc2ccccc2F)CC1	HCMV inh -69 (no result: Marburg entry inh, LASV entry inh)
Cc1ccc(S(=O)(=O)N2CCCCC2)cc1NC(=O)c1cc2ccccc2o1	HCV inhibitor 22µM (no result: Marburg entry inh, LASV entry inh)
COc1ccc(CNC(=O)CN(C(=O)CCC(=O)Nc2nccs2)c2cccc(C)c2)cc1	none
CO[C@H]1C=CO[C@@]2(C)Oc3c(C)c(O)c4c(O)c(c(C=NN5CCN(C)CC5)c(O)c4c3C2=O)NC(=O)C(C)=CC=C[C@H](C)[C@H](O)[C@@H](C)[C@@H](O)[C@@H](C)[C@H](OC(C)=O)[C@H]1C	none (no result: HCV inhibitor, HCMV inh, Marburg entry inh, LASV entry inh)
CSc1nc2ccccc2nc1N(C)S(=O)(=O)c1ccc(C)cc1	HCMV inh -66
COc1ccc(OC)c(/C=C/c2ccnc3ccccc23)c1	HCV inhibitor inconclusive, HCMV inh -98, LASV entry inh inconclusive
CCC(=O)N(CCC(Cc1ccccc1)c1ccc2c(c1)OCO2)Cc1ccccc1F (stereo not drawn)	FMDV inh inconclusive, Marburg entry inh 12.6µM, LASV entry inh inconclusive
Cc1cccc(Oc2ccccc2NC(=O)CSCC(=O)Nc2cc(C)on2)c1	FMDV inh inconclusive, HCV inhibitor inconclusive, HCMV inh inconclusive, Marburg entry inh 3.5µM, LASV entry inh inconclusive
Cc1c(C(=N)C(C#N)C#N)c(=N)oc2c1ccc1ccccc12	HCMV inh -75 (no result: Marburg entry inh, LASV entry inh)
CCOc1ccc(CCNC(=O)c2ccccc2OCc2c(C)noc2C)cc1OCC	HCV inhibitor 7.1µM
O=C(O)C1CCCN(S(=O)(=O)c2ccc(Br)s2)C1 (stereo not drawn)	HCMV inh -62
COc1cc(OC)c(NS(=O)(=O)c2cc(C(=O)OC(C)C(=O)NC3CC3)c(Cl)cc2Cl)cc1Cl (stereo not drawn)	HCV inhibitor 11µM, Marburg entry inh inconclusive
COc1ccc(CNCc2c(O)c(Cl)cc3c(C)c(C)c(=O)oc23)c(OC)c1	HCMV inh -70
CCOC(=O)Cc1csc(NC(=O)/C=C/c2ccco2)n1	none (no result: Marburg entry inh, LASV entry inh)
O=[N+]([O-])c1ccc(Sc2ncc3ccccn23)nc1	HCMV inh -65 (no result: Marburg entry inh, LASV entry inh)
O=C(Nc1ccccc1)N[C@H]1CC[C@@]23CCCN2C(=O)CCC[C@H]3C1Cc1ccccc1 (stereo partly drawn)	none (no result: FMDV inh, HCV inhibitor, Marburg entry inh, LASV entry inh)
C=C(C)COc1ccc(-c2[nH]ncc2Oc2cccc(OC)c2)c(O)c1	HCV inhibitor inconclusive, HCMV inh inconclusive, LASV entry inh 1.6µM
CC1CCN(C(=O)c2[nH]cnc2C(=O)N(C)Cc2ccccc2)CC1	HCMV inh -62 (no result: Marburg entry inh, LASV entry inh)
CC1CCN(C(CC(=O)c2ccccc2)C(=O)c2ccccc2)CC1 (stereo not drawn)	HCMV inh -86.0, Marburg entry inh inconclusive, LASV entry inh inconclusive
Cc1cccc(N2CCN(C(=O)c3ccc4nc(-c5ccco5)c(-c5ccco5)nc4c3)CC2C)c1 (stereo not drawn)	FMDV inh 25µM, HCV inhibitor 10µM, Marburg entry inh inconclusive, LASV entry inh inconclusive
CN1C/C(=C/c2cccnc2)C(=O)/C(=C/c2cccnc2)C1	FMDV inh 3.2µM, HCV inhibitor inconclusive, HCMV inh -92, Marburg entry inh 1.8µM, LASV entry inh inconclusive
COc1cccc(N2CCN(C(=O)C3CCC(CNS(=O)(=O)c4ccc(Br)s4)CC3)CC2)c1 (stereo not drawn)	FMDV inh 18µM (no result: HCV inhibitor)
OCCOc1ccccc1	none (no result: Marburg entry inh, LASV entry inh)
CCCc1cc(=O)oc2cc(C)c3c(C)coc3c12	HCV inhibitor 10µM, Marburg entry inh inconclusive (no result: FMDV inh)
Cc1nn(CC(=O)NCCCN2CCCC2=O)c(C)c1[N+](=O)[O-]	Marburg entry inh 11µM, LASV entry inh inconclusive
CCOC(=O)CSc1nc2ccccc2c(=O)n1CC1COc2ccccc2O1 (stereo not drawn)	HCV inhibitor 2.5µM
CCN(CC)C(=O)c1nc[nH]c1C(=O)N1CCC(C)CC1	none (no result: Marburg entry inh, LASV entry inh)
COc1ccccc1C(=O)Nc1cccc(Oc2c(F)c(F)c(F)c(F)c2F)c1	HCV inhibitor inconclusive, LASV entry inh inconclusive
Cc1cc(C)c(S(=O)(=O)N2CCCC(C(=O)NCc3ccncc3)C2)c(C)c1 (stereo not drawn)	HCV inhibitor inconclusive (no result: HCMV inh)
O=C(NCCc1ccc(Cl)cc1)c1cc(S(=O)(=O)N2CCCCC2)c[nH]1	none (no result: HCMV inh, Marburg entry inh, LASV entry inh)
CCCCC[C@@H](C)N1C[C@H](COCc2ccccc2)Oc2cc(N3CC[C@@H](N(C)C)C3)ccc2S1(=O)=O	HCMV inh -102 (no result: HCV inhibitor, Marburg entry inh, LASV entry inh)
CNc1nc(OC)nc(N2CCOCC2)n1	none
CCOc1ccc(-c2nc(C#N)c(N3CCN(CC)CC3)o2)cc1	HCV inhibitor inconclusive
COc1ccc(Cn2cc(C(=O)c3ccc(C)c(C)c3)c(=O)c3ccccc32)cc1	HCMV inh inconclusive (no result: HCV inhibitor)
O=C(Nc1c2c(nn1-c1ccccc1)CS(=O)(=O)C2)c1cc2ccccc2o1	Marburg entry inh inconclusive
COc1ccc(Oc2ccc(-c3ccn[nH]3)cc2)cc1	LASV entry inh inconclusive
O=C1C(=O)N2C(=C1C(=O)N1CCCCCC1)c1ccccc1CC21CCCC1	HCMV inh -66
O=C(CSc1ncccn1)NC1CCS(=O)(=O)C1 (stereo not drawn)	none (no result: Marburg entry inh, LASV entry inh)
CC1(Cc2cc(Cl)ccc2C(F)(F)F)C(=O)Nc2ccc(-c3ccc(F)c(Cl)c3)cc21 (stereo not drawn)	HCMV inh -62.7 (no result: HCV inhibitor, Marburg entry inh, LASV entry inh)
COc1cc(C(=O)Oc2ccccc2/C=N/NC(=O)c2ccc(Cl)cc2Cl)cc(OC)c1OC	HCV inhibitor inconclusive, HCMV inh -99.7, Marburg entry inh inconclusive, LASV entry inh inconclusive
COc1ccccc1C(=O)Nc1c(C(=O)NC(C)(C)C)oc2ccccc12	HCMV inh -71 (no result: HCV inhibitor, Marburg entry inh)
COc1cccc(CNC(=O)C(=O)NCC2OCCCN2S(=O)(=O)c2cc(C)ccc2C)c1 (stereo not drawn)	HCV inhibitor inconclusive, HCMV inh inconclusive, Marburg entry inh inconclusive
O=S(=O)(c1ccc(Cl)cc1)N1CCN=C1SCc1cccc(Cl)c1	FMDV inh inconclusive, HCV inhibitor inconclusive, HCMV inh -62, LASV entry inh inconclusive
CCCC(=O)OC[C@H]1CN(C2CCCC2)S(=O)(=O)c2c(Oc3ccc(F)cc3OC)cccc2O1	none (no result: FMDV inh, HCV inhibitor, Marburg entry inh, LASV entry inh)
CC(C)CC(NS(=O)(=O)c1ccc2[nH]c(=O)c(=O)[nH]c2c1)C(=O)O (stereo not drawn)	Marburg entry inh inconclusive
O=S(=O)(O)Sc1ccccc1	HCMV inh -87 (no result: HCV inhibitor, Marburg entry inh, LASV entry inh)
O=S(=O)(c1ccc(Cl)cc1)N1CCN=C1SCc1cccnc1	HCMV inh -75 (no result: Marburg entry inh, LASV entry inh)
CCCCOc1ccc(C(C)NC(=O)CN2C(=O)CSc3ccc(S(=O)(=O)N4CCOCC4)cc32)cc1 (stereo not drawn)	none (no result: HCV inhibitor, Marburg entry inh)

Bioassay records as filed in PubChem.
